ELG1 DNA repair = qHTS screen for small molecules that inhibit ELG1-dependent DNA repair in human embryonic kidney (HEK293T) cells expressing luciferase-tagged ELG1; HEK293T ELG1-luciferase reporter, luminescence, 16 h; DNA damage induced by 5-fluorouridine; Potency, µM (titrated, usually from 46.1 µM), without a hit: at the highest dose activity change, negative = inhibition, hits mostly inhibitors; hit rate 2.3% among 330,000; note: potency is the fitted concentration of half-maximal effect; nearly all actives have a fitted effect of over 55% in size
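Reporter activity after DNA damage by 5-fluorouridine is monitored. Compound-treated cells incubate 16 hr at 37 °C, then ONE-Glo is added for 30 min before luminescence reading.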
Sfp PPTase inh = qHTS Assay for Inhibitors of Bacillus subtilis Sfp phosphopantetheinyl transferase (PPTase); Potency, µM, without a hit: largest response in the series, negative = inhibition, actives largely listed as inhibitors; 4'-phosphopantetheinyl transferase ffp (Bacillus subtilis), Q9F4F7; AID 1490, 2009; hit rate 3.5% among 310,000; Biochemical Sfp PPTase activity, qHTS;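 note: the enzyme is Sfp with the accession as filed and its product quenches rhodamine fluorescence; potency is the fitted concentration of half-maximal effect; 0% = enzyme reaction without inhibitor and -100% = no enzyme wells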
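Reaction rates are the 30-min fluorescence difference (ex 525, em 598 nm) in wells containing 15 nM Sfp, 5 uM rhodamine-CoA and 12.5 uM BHQ-2-YbbR at pH 7.6 with 10 mM MgCl2.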
Giardia kill = Small Molecules that selectively kill Giardia lamblia: qHTS. activity change, % at 7.66 µM, hits read low. Giardia lamblia trophozoite viability. hit rate 0.15% among 340,000; in the data active = activity change below about -80%; inconclusive = between about -30% and that limit;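 note: parasites exposed to compound for two days anaerobically before the ATP read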
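Anaerobic 48 hrs incubation at 37 deg C of 100 trophozoites/well with test compounds; ATPLite 1-Step luminescence, 15-30 min RT, reports cellular ATP as viability.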
Coupling enz = qHTS Assay for Inhibitors of Fructose-1,6-bisphosphate Aldolase from Giardia Lamblia: Coupling assay counterscreen; AID 2472, 2010; hit rate 0.67% among 290,000; coupling enzyme system counterscreen, AmpLite Red fluorescence; activity change, negative = inhibition, % at 58.2 µM, hits read low; in the data active = activity change below about -30%
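Fluorescence at 525 nm excitation and 598 nm emission measured inhibition of the coupled detection system without aldolase. Compounds (at 57.5 uM final) were preincubated 10 min at room temperature with coupling enzyme reagent before a 20 min substrate/AmpLite Red step.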
An asterisk follows results filed as active; ? = inconclusive; . = no result given. This is a sample that favours compounds with a hit; in the whole collection about 5.5% have one here. Unless noted, calls come from the whole dose curve; as a rule, active = well fitted curve in the direction sought with a large enough effect; inconclusive = small, poorly fitted or top-dose-only effect, or another doubt; inactive = no such curve, though single readings can be large; an effect the other way counts as inactive or inconclusive. Unless noted, % is set by controls: 0 for no effect and ±100 for the full control effect.

SMILES	ELG1 DNA repair	Sfp PPTase inh	Giardia kill	Coupling enz
CCOc1ccc2[nH]c3c(NCCc4ccc(OC)c(OC)c4)ncnc3c2c1	21µM*	2%	-4	-4
CC(C)c1ccc(NC(=O)NCc2cccnc2)cc1	?	5%	-8	7
O=C1/C(=C\c2ccc(O)cc2)SC(=S)N1Cc1ccccc1	3%	-10%	53	2
CCOc1ccc(-c2nc(CSCC(=O)NC3CCCc4ccccc43)c(C)o2)cc1 (configuration not stated)	?	22µM*	-12	6
CCOc1cc(/C=N/Nc2nc3ccccc3[nH]2)cc(Br)c1OCC(=O)N(C)C	23µM*	-66%	3	0
N#C/C(=C/c1cn(-c2ccccc2)nc1-c1cccc(OCc2ccc(F)cc2)c1)C(=O)NCCCn1ccnc1	15µM*	?	-9	-4
Brc1ccc2ncc3ccccc3c2c1	.	.	-8	.
C=C1c2cccc(OC)c2O[C@H](C(=O)OCC)[C@@H]1CCC(C)C	.	-1%	.	0
O=C(Nc1ccc(F)cc1)N1CCOCC1	4%	8%	-10	1
CN1CCN(c2nc3ccccc3nc2C(C#N)S(=O)(=O)c2ccccc2)CC1 (configuration not stated)	8.2µM*	3%	-7	0
O=c1[nH]c(N/N=C/c2ccccc2Br)nnc1-c1ccccc1	10%	50µM*	8	0
Cc1c(C(=O)OCc2ccccc2)[nH]c2c1C(=O)CC(c1ccco1)C2 (configuration not stated)	?	40µM*	5	5
C=C(C)[C@@H]1CC[C@]2(C(=O)O)CC[C@]3(C)[C@H](CCC4[C@@]5(C)CC[C@H](O)C(C)(C)[C@@H]5CC[C@]43C)[C@@H]12 (some centres not stated)	.	24%	.	.
NNc1nnc2c3cc(F)ccc3n(CCc3ccccc3)c2n1	12µM*	-13%	-18	-7
COC(=O)CSC1=NS(=O)(=O)c2ccccc21	11%	3.5µM*	-3	1
CCCn1c(/N=C/c2ccccc2O)nc2ccccc21	2%	1%	3	-2
O=C(O)CCc1cc(I)c(O)c(I)c1	.	4%	.	.
CCc1ccccc1NC(=O)COc1cccc(-n2cnnn2)c1	?	12%	-15	-3
C=CC[C@@H](CC(=O)N(CCO)Cc1ccccc1)C(=O)N[C@H](COC(=O)[C@@H](CC=C)CC(=O)OC(C)(C)C)Cc1c[nH]c2ccccc12	18µM*	.	-13	.
O=C(NC1=NCCS1)C12CC3CC(C1)CC(C(=O)NC1=NCCS1)(C3)C2	23µM*	19%	-23	1
COc1ccc(CCc2c[nH]c(=O)c3cncnc23)cc1OC	.	.	-2	.
Cc1cc(NC(=O)NC(=O)c2ccccc2NC(=O)C(C)N)ccc1Oc1ncc(Br)cn1 (configuration not stated)	.	.	16	.
COc1ccc(CNC(=O)COC(=O)c2ccc(S(=O)(=O)N3CCOCC3)cc2)cc1	22%	.	-3	.
O=C1NN(c2ccccc2)C(=O)/C1=C\c1coc2ccc(O)cc2c1=O	11%	79µM*	-8	11
CCOc1ccc(S(=O)(=O)NC(C)(C)C)cc1-c1nc2c(C(C)(C)C)nn(C)c2c(=O)[nH]1	12µM*	-8%	8	-6
SMILES	ELG1 DNA repair	Sfp PPTase inh	Giardia kill	Coupling enz
CN1CCC(NC(=O)c2cc(-c3cccc(Br)c3)nc3ccccc23)CC1	3%	-14%	14	-1
CNc1ccccc1C(C)(C)c1cc(C)[nH]n1	-2%	21%	4	0
CCN(CC)S(=O)(=O)c1ccc(N2CCOCC2)c(NC(=O)COc2ccc(OC)cc2)c1	18µM*	.	-9	.
CC(C)Oc1ccc(C(=O)OC(C)C(=O)Nc2nc(-c3cccc([N+](=O)[O-])c3)cs2)cc1 (configuration not stated)	16µM*	-1%	6	0
COc1ccccc1N1CCN(C2CCCN(C(=O)c3cccc(-c4ccco4)c3)C2)CC1 (configuration not stated)	23µM*	-27%	-12	.
CCOc1ccc(CN2C(=O)c3ccccc3Sc3ccc(C(=O)NCc4ccc5c(c4)OCO5)cc32)cc1	.	.	4	.
CCOc1ccc(Nc2nc(Cl)nc(NCCO)n2)cc1	2%	8%	-6	-1

Screens as filed in PubChem.
